Screening results (PubChem BioAssay)
Rv3671c protease: Rv3671c serine protease inhibitors, primary screen, biochemical, fluorescence polarization, M. tuberculosis H37Rv. P9WHR9. inhibition, % at 5.96 µM. 320,000 compounds, 0.048% hits. AID 2606, 2010; in the data active = inhibition above about 38%;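 note: extracellular domain of Rv3671c used as enzyme; 0% = enzyme with DMSO and 100% = no enzyme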
GDH-TPI counter-1: GDH-TPI coupling enzyme inhibitors, primary screen, artefact control for M. tuberculosis FBA inhibitor project, biochemical, absorbance, full deck; AID 588335, 2011; inhibition, % at 4.8 µM; 360,000 compounds, 1.2% hits; GDH-TPI coupled enzyme counterscreen, NADH absorbance; in the data active = inhibition above about 30%;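 note: 0% = DMSO wells and 100% = wells lacking the enzyme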
Mtb FBA inh: Mtb FBA enzyme inhibitors, primary screen, biochemical, fluorescence, strain H37Rv; Fructose-bisphosphate aldolase (Mycobacterium tuberculosis (strain ATCC 25618 / H37Rv)), …; purified M. tuberculosis FBA, fluorescence read-out; inhibition, % at 1 µM; 360,000 compounds, 2.3% hits; AID 588726, 2011;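 note: 0% = vehicle and 100% = reference inhibitor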
UGM FP inh: M. tuberculosis UGM enzyme inhibitors, primary screen, biochemical, fluorescence polarization, single point; purified UGM, fluorescence polarization probe displacement; inhibition, % at 10 µM; 320,000 compounds, 0.06% hits; in the data active = inhibition above about 10%, passing the limit was not always enough
Target sequence (P9WIQ1 whole entry, looked up): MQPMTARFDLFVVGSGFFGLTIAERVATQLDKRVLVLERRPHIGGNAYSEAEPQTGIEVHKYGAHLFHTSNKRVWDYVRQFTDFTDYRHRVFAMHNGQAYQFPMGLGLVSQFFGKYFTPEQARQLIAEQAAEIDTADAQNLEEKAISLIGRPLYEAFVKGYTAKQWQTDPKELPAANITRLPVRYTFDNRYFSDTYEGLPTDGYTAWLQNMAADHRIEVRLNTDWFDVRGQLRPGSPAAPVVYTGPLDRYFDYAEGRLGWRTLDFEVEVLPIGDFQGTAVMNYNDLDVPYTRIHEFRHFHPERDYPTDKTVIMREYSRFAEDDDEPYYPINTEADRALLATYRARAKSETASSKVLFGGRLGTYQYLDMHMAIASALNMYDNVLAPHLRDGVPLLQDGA
FadD28 binding: inhibitors of FadD28 bisubstrate probe binding, primary screen, biochemical, fluorescence polarization, single point. 360,000 compounds, 0.22% hits. inhibition, % at 12.5 µM. Mycobacterium tuberculosis FadD28 fatty-acid-AMP ligase; in the data active = inhibition above about 8.5%, passing the limit was not always enough
Mtb bLac sens: beta-lactam sensitization of Mtb H37Rv, H37Rv | 330,000 compounds, 0.27% hits | M. tuberculosis H37Rv growth with meropenem, percent inhibition | inhibition, % at 25 µM; call rule not given here;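 note: growth measured after seven days incubation then overnight dye step; 0% = bacteria only wells and 100% = bacteria with antibiotic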
Mtb FBA inh conf: M. tuberculosis aldolase blockers, biochemical, fluorescence, strain H37Rv, confirmation; shares compounds with Mtb FBA inh; purified M. tuberculosis FBA, fluorescence read-out; inhibition, % at 1 µM; 5,600 compounds, 78% hits;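 note: 0% = vehicle wells and 100% = reference inhibitor wells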
GDH-TPI counter-2: GDH-TPI coupling enzyme inhibitors, artefact control for M. tuberculosis FBA inhibitor project, biochemical, fluorescence, high throughput; GDH-TPI coupled enzyme counterscreen; inhibition, % at 1 µM; 5,600 compounds, 81% hits; shares compounds with Mtb FBA inh; in the data active = inhibition above about 10%
The depositor's hits bear a star; ? = inconclusive; . = no result given; + = active, no number. Hits are enriched below; roughly 3.7% of the tested compounds scored in any of these assays. Cut-off read from the data, not from the text of the source, unless noted: active = inhibition above about 27%; inactive = the rest.

SMILES	Rv3671c protease	GDH-TPI counter-1	Mtb FBA inh	UGM FP inh	FadD28 binding	Mtb bLac sens	Mtb FBA inh conf	GDH-TPI counter-2
O=C1c2ccccc2NC(c2ccc(-c3cccc(F)c3)o2)N1O (stereo unspecified)	1	11	13	4	-3	-2	.	.
CCOc1cc(/C=C2\C(=O)NC(=O)N(C)C2=O)cc([N+](=O)[O-])c1O	-13	14	-9	2	0	-1	.	.
O=C(O)c1ccc(-c2nc(-c3ccccc3)c(-c3cccs3)[nH]2)cc1	7	-3	47*	-4	1	1	75*	54*
CCOC(=O)CCSc1nc(C)c2cc(OC)ccc2n1	-1	0	36*	-1	-3	4	140*	116*
Cc1cc(=O)oc2c(C)c(OCC(=O)N3CCC(C(=O)O)CC3)ccc12	-11	17	49*	-1	-1	4	18	15*
O=S(=O)(Cc1ccccc1)N1CCN(C2Cc3ccccc3C2)CC1	-5	9	29*	-1	3	0	+	+
NC(=O)C1(Nc2ccccc2)CCCC1	.	-9	1	.	0	.	.	.
COc1ccc(Cl)cc1C1=NOC2(CCC2)C(=O)N1Cc1cccc(C#N)c1	.	0	1	.	-4	.	.	.
CC(=O)c1cccc(S(=O)(=O)N2CCn3cccc3C2C)c1 (stereo unspecified)	2	12	0	-4	-2	-6	.	.
C=CCNC(=S)Nc1cccc2ccccc12	3	-1	1	0	-2	5	.	.
COc1ccc(NC(=O)NCCCN2CCCC2=O)cc1	0	9	4	-1	0	2	.	.
CC(=O)Nc1nc2c(c3c1c(=O)oc1ccccc13)CCCCC2	-2	.	.	-1	.	-1	.	.
CC(=O)c1ccc(-c2ccc(C(=O)N3CCN(c4ccc(F)cc4)CC3)o2)cc1	-3	22	2	1	-2	4	.	.
O=C1c2ccccc2NC(c2cccc(F)c2)N1Cc1ccco1 (stereo unspecified)	-3	9	60*	2	-3	1	74*	59*
COc1ccc2c(ccc[n+]2CC(=O)c2ccccc2)c1	.	13	26	-2	-2	-4	.	.
COc1ccc(CCn2c(N)c(C(=O)NCc3ccco3)c3nc4ccccc4nc32)cc1	-12	17	85*	1	-7	5	+	198*
COc1ccc(-c2cc(C(F)F)n3ncc(C(=O)NCCCN4CCCC4=O)c3n2)cc1	0	6	31*	.	0	-5	+	169*
O=C(O)CCc1nn2c3ccccc3n(Cc3ccccc3F)c2nc1=O	1	5	37*	0	0	-2	110*	87*
Cc1cccc(CNC(=O)C2CCC(=O)N(CCCc3ccccc3)C2)c1 (stereo unspecified)	.	11	-2	.	-3	.	.	.
O=C(CNC(=O)c1ccc2c(c1)OCCO2)N/N=C/c1ccc(O)cc1O	0	28	0	-1	-1	2	.	.
Cc1cccn2c(=O)c3cc(C#N)c(=N)n(CCCN4CCOCC4)c3nc12	-7	2	62*	?	1	-17	+	+
Cc1ccc(Nc2c(O)nc[nH]c2=O)cc1	.	-1	-1	.	-3	.	.	.
Nc1ccccc1C(=O)NCC1(c2ccccc2)CCCC1	-11	-17	33*	-3	-4	3	160*	128*
CCCCn1c(N)c(N(CC(C)C)C(=O)CSc2n[nH]c(-c3ccc(C)cc3)n2)c(=O)[nH]c1=O	3	14	67*	-1	-3	0	70*	44*
Cc1cc(C)c2c(N)c(C(=O)NN3CC(=O)N(c4ccccc4F)CC3=O)sc2n1	-1	3	62*	-1	-1	-5	104*	87*
SMILES	Rv3671c protease	GDH-TPI counter-1	Mtb FBA inh	UGM FP inh	FadD28 binding	Mtb bLac sens	Mtb FBA inh conf	GDH-TPI counter-2
Nc1c(Cl)cc(Cl)cc1C(=O)OCC(=O)N1CCCC1=O	0	5	13	-1	0	-3	.	.
Cc1cccc(/C=N/NC(=O)Cc2cccs2)c1	11	-11	1	1	-2	-5	.	.
COc1cc(/C=C/C(=O)OCC(=O)NC(=O)C2COc3ccccc3O2)ccc1OC(F)F (stereo unspecified)	2	16	7	0	0	-2	.	.
Cc1ccc(Cl)cc1N1CCN(C(=O)c2ccccc2SCC(=O)N2CCCC2)CC1	-1	-2	-2	.	-4	4	.	.
Cc1ccc(C(=O)Nc2ccc(N3CCN(C)CC3)cc2)c(Cl)c1	3	10	0	-3	-1	-8	.	.
CCCCCCN1C[C@@H](O)[C@H](n2cc(-c3ccc(F)cc3)nn2)C[C@@H]1c1ccccc1	.	-4	-1	.	-1	.	.	.
CCCn1c(=N)c(C#N)cc2c(=O)n3ccccc3nc21	7	0	34*	0	0	-2	75*	68*
CCCCc1cc(=O)oc2cc(OC(C)C(=O)NCCN3CCOCC3)ccc12 (stereo unspecified)	.	10	13	.	-1	.	.	.
O=C1NC(Cc2ccc(O)cc2)c2nc3cc(Cl)ccc3c(=O)n2-c2cc3ccccc3cc21 (stereo unspecified)	.	4	-2	.	-6	.	.	.
N#Cc1nc(-c2ccc(F)cc2)oc1NCc1ccccc1	3	1	81*	0	1	-5	165*	120*
CCN(C(=O)COC(=O)c1cc2ccccc2cc1OC)c1c(N)n(Cc2ccccc2)c(=O)[nH]c1=O	.	-4	39*	.	-4	.	102*	70*
CCCn1c(=O)c2c(C(F)(F)F)cc(-c3ccco3)nc2n(CCC)c1=O	-13	5	10	-1	-1	2	.	.
COc1ccc(-c2cnc3c(c2)CCC3(C#N)C#N)cc1	2	7	58*	3	-2	80	50*	33*
O=C1c2ccccc2NC(c2cccc(F)c2)N1Cc1ccccc1 (stereo unspecified)	4	6	58*	1	-2	7	97*	81*
CCN(CC)c1ccc(/C=N/NC(=O)CNC(=O)c2ccc3c(c2)OCCO3)cc1	-2	42*	47*	4	0	5	54*	47*
CCN(C(=O)COC(=O)Cc1cccc2ccccc12)C1CCS(=O)(=O)C1 (stereo unspecified)	-7	1	0	2	-1	2	.	.
CCOc1cc(S(=O)(=O)NCc2ccccc2)c(OCC)cc1-n1cnnn1	5	-7	49*	-3	-2	-5	132*	111*
